Measured values from paper PMC5540273 (PLoS ONE, 2017).

Key:
Details in all cases: concentration: 1 μM, replicates: in singlicate; n = 1
HIPK2 = system: HIPK2
HIPK3 = system: HIPK3
HIPK4 = system: HIPK4
HPK1 = system: HPK1
HUNK = system: HUNK
ICK = system: ICK
IGF1R = system: IGF1R
IKK-alpha = system: T1, IKK-alpha
T1 construct: gene CHUK

IKK-beta = system: T2, IKK-beta
T2 construct: gene IKBKB

IKK-epsilon = system: T3, IKK-epsilon
T3 construct: gene IKBKE

INSRR = system: INSRR
INSR = system: INSR
IRAK1 = system: IRAK1
IRAK3 = system: IRAK3
IRAK4 = system: IRAK4
ITK = system: ITK
[1] = system: JAK1(JH1domain-catalytic)
[2] = system: JAK1(JH2domain-pseudokinase)
[3] = system: JAK2(JH1domain-catalytic)
[4] = system: JAK3(JH1domain-catalytic)
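Further: KINOMEscan kinase panel screen.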

Structure (SMILES)	%Inh (HIPK2) [%]	%Inh (HIPK3) [%]	%Inh (HIPK4) [%]	%Inh (HPK1) [%]	%Inh (HUNK) [%]	%Inh (ICK) [%]	%Inh (IGF1R) [%]	%Inh (IKK-alpha) [%]	%Inh (IKK-beta) [%]	%Inh (IKK-epsilon) [%]	%Inh (INSRR) [%]	%Inh (INSR) [%]	%Inh (IRAK1) [%]	%Inh (IRAK3) [%]	%Inh (IRAK4) [%]	%Inh (ITK) [%]	%Inh [1] [%]	%Inh [2] [%]	%Inh [3] [%]	%Inh [4] [%]
CCc1nc(-c2cccc(N(C)S(=O)(=O)c3ccccc3)c2)c(-c2ccnc(Nc3ccc(N4CCN(C(C)=O)CC4)nc3)n2)s1 [GSK1645895]	0	17	0	35	0	13	0	0	1	39	0	20	11	0	13	0	15	21	0	0
Cl.Cl.c1ccc(-c2cc3ccncc3cc2OC2CCNCC2)cc1 [GSK1122999]	0	20	0	51	27	0	0	72	98.7	9	0	0	56	24	1	11	22	0	8	0
CS(=O)(=O)CCNCc1ccc(-c2ccc3ncnc(Nc4ccc(OCc5ccccc5)c(Cl)c4)c3c2)o1.Cl [GW574783]	13	18	18	22	14	0	13	0	0	7	24	7	0	12	0	0	9	0	14	0
CNc1nccc(-c2c(-c3ccc(F)cc3)ncn2CCCN2CCOCC2)n1 [SB-222516]	0	0	0	0	39	37	2	0	0	0	0	0	6	10	9	4	0	0	8	0
COC(=O)c1cccc(NC(=O)NCCNc2ccnc(Nc3ccc(F)cc3)n2)c1 [GSK1379883]	0	0	0	45	90	0	6	0	0	1	0	0	13	0	4	11	30	0	1	0
O=C(Nc1n[nH]c2nc(-c3ccco3)c(Br)cc12)c1ccc(CN2CCCC2)cc1.O=C(O)[C@H](O)[C@@H](O)C(=O)O [SB-742352]	0	0	0	17	0	37	0	0	0	0	0	0	0	0	0	3	0	1	0	0
COc1ccc(Nc2nccc(N3CCC(NC(=O)c4cccc(NC(C)=O)c4)C3)n2)cc1 (centres unmarked) [GSK1379732]	13	0	0	43	28	0	0	0	0	19	0	0	24	0	0	0	15	0	22	0
O=C(c1ccc(-c2cc(-c3c[nH]nc3-c3ccccn3)ccn2)cc1)N1CCCC1 [GW792479]	0	0	24	20	9	0	0	0	0	0	0	6	0	0	0	0	0	15	0	39
Fc1cccc(COc2ccc(Nc3ncnc4cc[nH]c34)cc2Cl)c1	27	40	9	0	8	5	5	5	23	39	0	0	6	0	4	13	0	36	19	0
Cc1ccc(C)c(NC(=O)NCCNc2ccnc(Nc3ccc(F)cc3)n2)c1 [GSK1379878]	0	0	0	28	0	0	0	0	0	9	0	0	0	0	0	0	0	0	1	0
Cl.c1ccc(Cn2ccc3cc(Nc4ncnc5ccccc45)ccc32)cc1 [GW275568]	0	9	0	31	3	0	0	0	0	24	0	12	0	0	0	12	18	10	100	0
Clc1cc(Nc2ncnc3cc[nH]c23)ccc1OCc1ccccn1	19	27	0	0	13	18	0	9	20	27	0	3	6	19	2	0	3	35	16	0
Cc1ccc(O)cc1Nc1cc(C(F)(F)F)nc2ccc(-c3ccncc3)cc12 [GW630823]	0	0	9	0	3	0	5	0	0	0	0	0	0	56	0	19	0	0	0	0
NC(=O)c1sc(-n2cnc3ccccc32)cc1OCc1ccccc1F [GSK1024306]	44	0	24	51	0	0	0	0	2	0	0	0	0	0	0	8	6	0	21	0
COc1cc2ncnc(Nc3ccc(OCc4ccccc4Br)c(Cl)c3)c2cc1OC.Cl [GI261590]	0	0	0	33	11	0	0	32	16	18	0	0	32	13	18	12	17	0	0	0
COC(=O)c1c(-c2ccccc2)c2cc(Cl)ccc2c(=O)n1Cc1ccc(S(C)(=O)=O)cc1	24	0	0	0	0	32	0	0	0	0	0	5	11	19	9	21	0	0	5	4

Structure (SMILES)	%Inh (HIPK2) [%]	%Inh (HIPK3) [%]	%Inh (HIPK4) [%]	%Inh (HPK1) [%]	%Inh (HUNK) [%]	%Inh (ICK) [%]	%Inh (IGF1R) [%]	%Inh (IKK-alpha) [%]	%Inh (IKK-beta) [%]	%Inh (IKK-epsilon) [%]	%Inh (INSRR) [%]	%Inh (INSR) [%]	%Inh (IRAK1) [%]	%Inh (IRAK3) [%]	%Inh (IRAK4) [%]	%Inh (ITK) [%]	%Inh [1] [%]	%Inh [2] [%]	%Inh [3] [%]	%Inh [4] [%]
COc1ccc(-c2oc3ncnc(N)c3c2-c2ccc(OC)cc2)cc1 [SB-589132]	25	3	0	40	8	0	0	49	4	6	0	0	56	15	58	19	25	31	1	19
COc1ccc(NC(=O)Nc2ccc(C)c(-c3ccc(C(=O)Nc4ccncc4)cc3)c2)cc1 [GSK1398475]	0	4	0	47	7	0	0	0	0	0	0	30	0	0	0	9	11	0	0	0
CCC(CC)(CC)n1cnc2c(N)ncnc21 [SKF-97620]	10	19	8	0	34	32	0	30	8	0	4	0	33	0	0	9	10	0	22	22
Fc1cccc(COc2ccc(Nc3ncnc4sc(-c5ccc[nH]5)cc34)cc2Cl)c1 [GW707818]	0	1	0	39	10	0	0	0	0	0	0	13	20	0	0	0	18	4	100	0
CSc1nn2c(=O)cc(N3CCOCC3)nc2n1Cc1cccc(Cl)c1Cl [GSK2347225]	0	17	2	25	25	0	0	0	0	28	0	17	0	0	0	13	24	0	18	0
O=C(Nc1ccccc1)Nc1ccc(Oc2ccc3nccn3n2)cc1	0	0	4	0	9	0	0	0	0	0	1	0	0	0	0	20	28	2	8	0
Clc1ccc(-c2cc(-c3c[nH]nc3-c3ccccn3)ccn2)cc1 [GW681251]	0	19	0	24	6	0	4	0	28	3	0	0	43	0	8	16	0	0	2	0
C[C@@H]1CCN(C(=O)CO)C[C@@H]1N(C)c1ncnc2[nH]ccc12	0	0	0	0	0	0	0	0	0	0	9	0	0	19	0	0	94	21	100	98.8
Cc1cccc(-c2nc(Nc3ccc4[nH]nnc4c3)c3ccccc3n2)n1 [GW867587]	0	0	0	0	37	0	0	0	0	0	0	0	0	0	0	0	0	52	22	0
Cl.c1ccc(Cn2ncc3cc(Nc4ncnc5ccccc45)ccc32)cc1 [GW273749]	0	0	0	20	0	0	0	0	31	24	0	3	0	0	9	0	8	0	11	0
Nc1nc(-c2ccc3c(N)n[nH]c3c2)cc(N2CCCCC2)n1 [GSK2228768]	0	0	0	32	0	0	0	0	0	29	0	1	0	0	9	18	0	0	0	0
N#Cc1ccc(Oc2ccc(Nc3ncnc4cc[nH]c34)cc2Cl)cc1	32	10	4	0	1	0	0	2	17	12	0	0	16	3	13	9	12	25	19	4
Cn1cc(-c2ccc3c(c2)CCN3C(=O)Cc2cccc(C(F)(F)F)c2)c2c(N)ncnc21 [GSK2606414]	0	16	0	6	0	4	0	13	7	4	3	1	0	15	10	12	7	0	34	0
Cl.O=S(=O)(c1cccc(F)c1)c1ccc(Nc2ncnc3cc(Br)sc23)cc1Cl [GSK306886]	0	23	0	29	57	0	0	0	41	0	0	13	32	0	0	0	15	0	2	0
c1ccc(-c2ccc3c(-c4ccnc(Nc5ccc6c(c5)OCCO6)n4)cnn3n2)cc1 [GW818941]	0	0	21	47	0	8	9	21	14	6	11	3	8	42	6	9	14	0	11	0
